Measurements reported in PubChem BioAssay (NCATS).
Records with an inconclusive call do not appear. Calls of active or inactive are those of the source. Unless noted, calls come from the whole dose curve; as a rule, active = well fitted curve in the direction sought with a large enough effect; inconclusive = small, poorly fitted or top-dose-only effect, or another doubt; inactive = no such curve, though single readings can be large; an effect the other way counts as inactive or inconclusive.

Key:
[1] = biological target: Cytochrome P450 3A4 (Homo sapiens) (UniProt P08684); test: qHTS Assay for Inhibitors and Substrates of Cytochrome P450 3A4 (AID 884); note: nearly all actives have a fitted effect of over 50% in size; note: potency is the fitted concentration of half-maximal effect; for activity change, negative = inhibition: % is set by controls: 0 for no effect and ±100 for the full control effect
Sequence of Cytochrome P450 3A4 (Homo sapiens) (P08684 whole entry, looked up): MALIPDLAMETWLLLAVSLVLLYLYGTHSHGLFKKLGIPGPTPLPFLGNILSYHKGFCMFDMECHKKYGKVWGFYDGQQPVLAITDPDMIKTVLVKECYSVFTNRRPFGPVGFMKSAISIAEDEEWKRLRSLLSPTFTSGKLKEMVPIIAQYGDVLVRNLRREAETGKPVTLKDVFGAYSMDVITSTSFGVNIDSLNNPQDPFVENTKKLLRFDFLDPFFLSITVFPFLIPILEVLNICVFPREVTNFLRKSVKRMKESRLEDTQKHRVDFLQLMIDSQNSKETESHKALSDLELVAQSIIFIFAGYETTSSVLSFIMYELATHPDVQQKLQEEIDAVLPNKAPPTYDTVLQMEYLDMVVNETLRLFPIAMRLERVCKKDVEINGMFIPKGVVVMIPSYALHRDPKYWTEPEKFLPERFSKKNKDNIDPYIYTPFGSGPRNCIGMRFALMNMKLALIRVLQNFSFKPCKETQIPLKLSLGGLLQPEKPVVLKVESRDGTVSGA
How it was run: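 20 nM human CYP3A4 with 25 uM Luciferin-PPXE (at KM) in 200 mM KPO4, preincubated 10 min with compound; NADPH regeneration started a 60 min RT reaction. Luciferin detected by luminescence, normalized to 57 uM ketoconazole as full inhibition.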

[2] = Confirmation and Secondary Assay for Modulators of Hemoglobin Beta Chain Splicing at IVS2 654 locus (AID 910);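 note: HeLa cells stably carrying EGFP split by mutant beta-globin IVS2-654 intron; per-well total GFP intensity by laser scanning cytometry after 2-day treatment; % of control where 0% means no effect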
How it was run: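 Readout: per-well total peak green fluorescence (488 nm ex, 500–520 nm em) from objects 5–250 µm, reflecting correct splicing of an EGFP-654 reporter. Compounds were applied for 2 days at 37 °C to overnight-plated HeLa EGFP-654 cells; controls were DMSO and 500 nM IVS2-654 PNA.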

[3] = Confirmation and Secondary Assay for Modulators of Hemoglobin Beta Chain Splicing at IVS2 705 locus (AID 930);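 note: HeLa cells stably expressing the EGFP-705 splicing reporter; GFP fluorescence per well restored by corrected splicing of the IVS2-705 intron in EGFP; % of control where 0% means no effect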
How it was run: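 Assay measures total GFP intensity per well in HeLa EGFP-705 cells after 2 days with compound; mis-splicing normally truncates EGFP, so fluorescence indicates corrected splicing.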

[4] = qHTS Assay for Lipid Storage Modulators (AID 1519; calls by dose curve; for activity change, negative = inhibition: % is set by controls: 0 for no effect and ±100 for the full control effect); details: Drosophila S3 cells, BODIPY lipid droplet/cell ratio, laser cytometry, cells loaded with oleic acid
How it was run: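 Cells seeded at 5,000 per well were treated with compounds over a concentration series and loaded with oleic acid (400 uM, as added). Lipid droplet fluorescence (488 nm excitation, 500-530 nm channel) was read by laser-scanning cytometry and normalized to 20 uM Triacsin C.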

[5] = biological target: Alpha-galactosidase (Coffea arabica) (UniProt Q42656); test: Counterscreen for Glucocerebrosidase Inhibitors: qHTS Assay for Coffee Bean alpha-Galactosidase at pH 4.5 (AID 957);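 note: plate controls were enzyme alone for no effect and no enzyme for full effect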
Sequence of Alpha-galactosidase (Coffea arabica) (Q42656 whole entry, looked up): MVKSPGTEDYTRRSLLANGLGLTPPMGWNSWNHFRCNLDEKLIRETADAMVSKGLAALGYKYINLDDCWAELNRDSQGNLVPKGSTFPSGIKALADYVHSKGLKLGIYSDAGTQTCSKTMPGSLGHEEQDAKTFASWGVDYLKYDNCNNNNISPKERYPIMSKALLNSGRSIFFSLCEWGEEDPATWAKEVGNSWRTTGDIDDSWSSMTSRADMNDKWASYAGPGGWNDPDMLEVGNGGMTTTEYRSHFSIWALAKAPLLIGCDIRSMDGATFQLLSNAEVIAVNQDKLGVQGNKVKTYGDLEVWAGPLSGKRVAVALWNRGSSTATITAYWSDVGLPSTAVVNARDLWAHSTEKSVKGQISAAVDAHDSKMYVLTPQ
How it was run: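 Coffee bean enzyme (2 nM) with 80 uM 4-methylumbelliferyl alpha-D-galactopyranoside in 50 mM citric acid, 0.005% Tween-20, pH 4.5, 20 min at room temperature; compounds 0.7 nM–77 uM. Stopped at pH 10, fluorescence 365/440 nm; AC50 from Hill fits.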

[6] = biological target: Cytochrome P450 3A4 (Homo sapiens) (UniProt P08684); test: qHTS Assay for Activators of Cytochrome P450 3A4 (AID 885); note: nearly all actives have a fitted effect of over 65% in size
How it was run: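 Quantitative HTS format: compounds preincubated with 20nM human CYP3A4 and Luciferin-PPXE substrate at KM, reaction started by NADPH regeneration, stopped after 60 min, luciferase luminescence read 20 min later.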

[7] = measured here: cell count channel max response
[8] = measured here: lipid channel max response

Row | SMILES | Potency [1] | Potency [2] | Potency [3] | activity change, negative = inhibition ([4]; at 57.5 µM (top of the series)) | max response [4, 7] [%] | max response [4, 8] [%] | outcome [5] | activity change, negative = inhibition ([4]; at 25.7 µM (top of the series)) | Potency [6]
1 | COc1cc2c(cc1O)CCNC2C (stereo unspecified) | inactive | inactive | inactive | 6.98% (inactive) | 8.33 | 17.5 |  |  | 
2 | COC1C(O)C(OC2CC[C@]3(C=O)C4C(OC(C)=O)C[C@@]5(C)C(C6=CC(=O)OC6)CC[C@]5(O)C4CC[C@]3(O)C2)OC(C)C1OC(C)=O (stereo partly specified) | inactive | inactive | inactive | 4.28% (inactive) | 10 | 17.4 |  |  | 
3 | COC(=O)COc1ccc(Cl)cc1Cl | inactive | inactive | inactive | 8.24% (inactive) | 0.885 | 8.23 |  |  | 
4 | NC(=NCCCC(N)C(=O)O)N[N+](=O)[O-] (stereo unspecified) |  | inactive | inactive | 0.218% (inactive) | -5.56 | -2.81 |  |  | 
5 | NC(N)=NN=Cc1c(Cl)cccc1Cl |  |  |  |  | -4.82 | -7.49 | inactive | -2.38% (inactive) | 
6 | O=c1cccc2n1CC1CC2CN2CCCCC12 (stereo unspecified) | inactive | inactive | inactive | 0.982% (inactive) | 1.81 | 1.59 |  |  | 
7 | CC1CC[C@@]2(OC1)OC1C(O)C3C4CC[C@H]5CC(O[C@@H]6O[C@@H](CO)[C@H](OC7OC(CO)C(O)C(OC8OCC(O)C(O)[C@H]8O)[C@@H]7O[C@@H]7OC(CO)[C@H](O)[C@@H](O[C@@H]8OC(CO)C(O)C(O)C8O)C7O)C(O)C6O)C(O)C[C@]5(C)C4CC[C@]3(C)C1C2C (stereo partly specified) |  | inactive | inactive | -0.601% (inactive) | -28.8 | -26 |  |  | inactive
8 | S=C=NCc1ccccc1 | 25.1 µM (active) | inactive | inactive | 4.36% (inactive) | -6.33 | 0.435 |  |  | inactive
